In all, about 310,000 compounds went through this assay and about 14,000 (4.5%) showed an effect of 50% or more. Effects have a minus sign here. The full list was thinned out, with strong results kept by preference.
Each molecule was assayed against human ether-à-go-go-related gene (hERG) potassium channel (human, UniProt Q12809) (assay: primary screen, population patch clamp on CHO cells stably expressing hERG; higher = less effect of the substance).
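Also: peak tail current of the secondary pulse compared with the same well before compound.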

Chain of human ether-à-go-go-related gene (hERG) potassium channel (Q12809 whole entry, looked up): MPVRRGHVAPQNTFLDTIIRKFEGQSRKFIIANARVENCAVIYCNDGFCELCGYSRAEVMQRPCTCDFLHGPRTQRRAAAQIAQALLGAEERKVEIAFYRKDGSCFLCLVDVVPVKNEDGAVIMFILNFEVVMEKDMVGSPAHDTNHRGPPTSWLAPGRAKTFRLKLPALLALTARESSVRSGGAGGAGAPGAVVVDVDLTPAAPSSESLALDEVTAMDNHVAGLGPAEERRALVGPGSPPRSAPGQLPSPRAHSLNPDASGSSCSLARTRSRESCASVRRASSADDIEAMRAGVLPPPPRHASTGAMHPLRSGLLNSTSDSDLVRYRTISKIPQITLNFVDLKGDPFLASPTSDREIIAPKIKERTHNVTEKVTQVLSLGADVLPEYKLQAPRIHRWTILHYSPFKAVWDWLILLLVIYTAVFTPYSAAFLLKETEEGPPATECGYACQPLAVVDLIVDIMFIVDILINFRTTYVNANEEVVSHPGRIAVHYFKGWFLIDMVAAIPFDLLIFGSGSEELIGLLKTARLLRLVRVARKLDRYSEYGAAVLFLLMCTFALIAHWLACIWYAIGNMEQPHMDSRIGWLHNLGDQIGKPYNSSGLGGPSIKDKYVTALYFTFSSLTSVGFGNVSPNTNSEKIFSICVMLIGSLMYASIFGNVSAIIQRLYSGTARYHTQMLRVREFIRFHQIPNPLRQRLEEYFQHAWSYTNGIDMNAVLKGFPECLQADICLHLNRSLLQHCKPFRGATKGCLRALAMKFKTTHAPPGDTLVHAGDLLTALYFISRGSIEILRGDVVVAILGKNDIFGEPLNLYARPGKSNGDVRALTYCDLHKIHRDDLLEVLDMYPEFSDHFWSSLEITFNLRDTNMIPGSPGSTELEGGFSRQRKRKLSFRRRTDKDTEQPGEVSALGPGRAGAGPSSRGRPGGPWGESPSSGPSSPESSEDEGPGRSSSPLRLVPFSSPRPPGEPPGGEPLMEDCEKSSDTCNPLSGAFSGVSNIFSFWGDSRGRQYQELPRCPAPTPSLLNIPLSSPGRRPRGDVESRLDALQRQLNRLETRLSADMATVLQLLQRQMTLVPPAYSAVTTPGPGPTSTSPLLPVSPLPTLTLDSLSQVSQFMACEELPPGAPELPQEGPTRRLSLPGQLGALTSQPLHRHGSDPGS

Row | Structure (SMILES) | hERG current change (%, negative = inhibition) at 10uM [%]
1 | O=C1c2ccccc2C(=O)c2c1cccc2N1CCN(CCO)CC1 | -69.7
2 | Clc1ccc(N2CCN(Cc3ccco3)CC2)cc1 | -14.2
3 | COc1ccc2[nH]c(CN3CCN(CC=C(C)C)C(CCO)C3)c(C)c2c1 (centres unmarked) | -17.1
4 | CCn1cc(/C=C(\NC(=O)c2ccccc2OC)C(=O)NCCCn2ccnc2)c2ccccc21 | -19.2
5 | O=C(NCc1nc(-c2ccc(C(F)(F)F)cc2)no1)c1cccs1 | 5.51
6 | O=C(CCCSc1nc2ccccc2[nH]1)Nc1ccccc1 | 7.05
7 | CCN(CC)c1ncnc2c1[nH]c1ccccc12 | -21.8
8 | O=C(Nc1cccc(-c2csc(Nc3cccc(C(F)(F)F)c3)n2)c1)c1cc([N+](=O)[O-])cc(C(F)(F)F)c1 | 5.05
9 | COc1ccc(C(=O)NNC(=O)CNC(=O)C2CCCCC2)cc1 | 14
10 | CCN(CC)CC(=O)NN=C(c1ccccc1)c1ccccc1 | -77.6
11 | COc1ccc(CCNC(=O)c2ccc3c(=O)n(Cc4ccco4)c(=S)[nH]c3c2)cc1OC | 17.2
12 | Cc1cccc(NC(=O)COC(=O)Cc2cccc(C(F)(F)F)c2)c1C | 22.8
13 | CCCCCCOC(=O)C[N+](C)(C)CCOC1CC2CCC1(C)C2(C)C.[Cl-] (centres unmarked) | -78.1
14 | COc1ccc2c(c1)c(C(=O)N/N=C/c1ccc(Cl)cc1)c(C)n2C | -58.6
15 | CCCOc1ccc(N2C(=O)CC(NCc3ccc(S(N)(=O)=O)cc3)C2=O)cc1 (centres unmarked) | 4.38
16 | CC(C)CNC1=CC(=O)CC(c2ccco2)C1 (centres unmarked) | 6.11
17 | COc1cc(Nc2nc(SCC#N)nc3ccccc23)cc(OC)c1OC | -32
18 | CCn1c(SCC(=O)N=Nc2c(O)[nH]c3ccccc23)nnc1-c1ccc(C(C)(C)C)cc1 | -5.11
19 | CC(=O)c1ccc(OCC(=O)N2CCCC(N3CCN(c4ccccc4C)CC3)C2)cc1 (centres unmarked) | -75.2
20 | CCCCNc1ncnc2sc3c(c12)CCN(CCC)C3 | -76
21 | Cc1cc(O)c(CN2CCN(c3ccccc3)CC2)cc1C | 3.98
22 | Cc1ccc(-c2nn(CC(=O)NN3CCOCC3)c(=O)c3ccccc23)cc1 | -1.66
23 | CCc1cc2c(N3CCN(c4nnc(CC)s4)CC3)ncnc2s1.Cl | -67.6

Row | Structure (SMILES) | hERG current change (%, negative = inhibition) at 10uM [%]
24 | Cn1c(=O)c2c(ncn2CC(=O)Nc2ccc3c(c2)OCO3)n(C)c1=O | 3.43
25 | COc1ccc(OCc2cc(C(=O)NC(C)Cc3cccnc3)no2)c(Cl)c1 (centres unmarked) | -36.3
26 | CCOC(=O)Cc1nnc(NC(=O)CSc2ccccc2)s1 | 7.53
27 | COc1ccccc1N1CCN(CCCCOc2c(OC)cccc2OC)CC1.O=C(O)C(=O)O | -57.9
28 | Cc1nn(C)c(Oc2ccc(Cl)cc2)c1C(=O)O | 12.8
29 | CCc1cccc(C)c1NC(=O)C1C2CCC(O2)C1C(=O)O (centres unmarked) | 18.8
30 | Cc1nc(CCNC(=O)Cc2ccc(F)cc2)cs1 | 18.9
31 | O=S(=O)(c1ccc(Nc2ccc3c(c2)OCO3)nc1)N1CCOCC1 | -13.2
32 | O=C(COc1ccc(/C=N/NC(=O)C(=O)N2CCCCC2)cc1)Nc1ccccc1Cl | 15.9
33 | O=C(CSc1nc(=O)n(CCCN2CCOCC2)c2c1CCC2)Nc1ccc(F)cc1F | -41.8
34 | O=C(NCC(c1cccnc1)N1CCN(c2ccc(F)cc2)CC1)c1ccco1 (centres unmarked) | -47.7
35 | O=C(N1CCN(c2ccc(F)cc2)CC1)C12CC3CC(CC(C3)C1)C2 | 5.05
36 | O=C(c1cc(-c2ccc(Cl)cc2)n(-c2ccc(Cl)cc2)n1)N1CCOCC1 | -80.8
37 | CCN(CC(=O)NCc1cccs1)C(=O)CCCOc1ccccc1 | -35.2
38 | C/C(=N\NC(=O)COc1ccc(C(C)(C)C)cc1)c1ccc(-n2ccnc2)cc1 | -58.9
39 | O=C1Cc2cc(S(=O)(=O)NCc3ccccc3Cl)cc3c2N1CCC3 | 6.14
40 | Cc1ccc(C2CC(c3ccc(NS(C)(=O)=O)cc3)=NN2C(=O)c2ccco2)cc1 (centres unmarked) | -78.5
41 | COc1cccc(N=C2SC(C(=O)Nc3ccc(F)cc3)CC(=O)N2C)c1 (centres unmarked) | -11
42 | Cc1nn(-c2ccccc2)c(C)c1C(=O)OCC(=O)Nc1ccccc1 | -7.85
43 | CC1=C(C(=O)Nc2ccccc2)C(c2ccc(C)o2)n2c(s/c(=C/c3ccccc3)c2=O)=N1 (centres unmarked) | 18.1
44 | Cc1c(CN2CCN(CC(C)C)C(CCO)C2)[nH]c2ccc(Cl)cc12 (centres unmarked) | -34.4
45 | N#CCCN(Cc1ccccc1)S(=O)(=O)c1cccs1 | -16.5
46 | COc1ccc(NS(=O)(=O)c2cccc(C(=O)N3CCC3)c2)cc1 | 10.5

Row | Structure (SMILES) | hERG current change (%, negative = inhibition) at 10uM [%]
47 | O=C(O)c1ccc2c(c1)S(=O)(=O)c1cc(Cl)ccc1C2=O | 19.5
48 | CCOc1ccc(CCNC(=O)Cn2cccc2C(=O)c2ccccc2)cc1OCC | -2.85
49 | CCN(CC(=O)N1CCN(C)CC1)S(=O)(=O)c1ccc(Cl)cc1 | -5.94
50 | O=C1N=C(N2CCN(c3ccccc3)CC2)SC1Cc1ccccc1 (centres unmarked) | -66.4
51 | CCN(CC)CCN(C(=O)c1ccc2c(c1)OCCO2)c1nc2cc(C)cc(C)c2s1.Cl | -69.9
52 | COc1ccc2c(c1)cc1n2CCN=C1NCCO.Cl | -10.2
53 | Cc1cc(OCc2cc(C(=O)N3CCC(Oc4cccnc4)CC3)no2)cc(C)c1Cl | 9.06
54 | CCC(C)(CC(=O)N(C)CCC#N)c1ccccc1 (centres unmarked) | -0.111
55 | CCN(CC)CC(C)OC(=O)c1cc(OC)c(OC)c(OC)c1.Cl (centres unmarked) | -11.5
56 | COc1ccc(C(=O)C2CN(C)CC2C(=O)c2ccc(OC)cc2)cc1 (centres unmarked) | -57.9
57 | CCCNC(=O)NCc1ccc(N2CCCC2=O)cc1 | 8.43
58 | O=C(c1cccn2c(=O)c3ccc(Cl)cc3nc12)N1CCC2(CC1)OCCO2 | -11.2
59 | CC(C)Cn1c(N)c(C(=O)COC(=O)C2=COCCO2)c(=O)n(C)c1=O | 14.1
60 | Cn1c(C(=O)N2CCN(c3ccc(Cl)cc3)CC2)cc2c(=O)[nH]c3ccccc3c21 | -114
61 | CCOc1cc(S(=O)(=O)NC2CC(C)(C)NC(C)(C)C2)ccc1F | -9.91
62 | O=C(Cc1ccccc1)NC(NCCCN1CCOCC1)(C(F)(F)F)C(F)(F)F | 5.2
63 | Cc1ccc(C(=O)O/N=C(\N)Cc2ccc([N+](=O)[O-])cc2)c(Cl)c1 | -46.3
64 | O=C(CSCc1ccc([N+](=O)[O-])cc1)N/N=C/c1ccncc1 | -49.1
65 | CCOc1ccc(NC(=S)NC(=O)Cc2ccccc2)cc1 | 25.5
66 | C=CCn1c(COc2cccc(C)c2)nnc1SCn1nnc2ccccc2c1=O | -5.37
67 | CC(C)CNC(=O)CC(=O)NN=C1CCCC1 | 19.5
68 | CCN1CCN(Cc2ccc(NC(=O)c3ccc(C)c(NC(=O)N4CCNC4=O)c3)cc2C(F)(F)F)CC1.O=C(O)C(F)(F)F | 3.66
69 | O=C(Cc1ccc([N+](=O)[O-])cc1)N1CCN(c2ccc([N+](=O)[O-])cc2)CC1 | -73.7

Row | Structure (SMILES) | hERG current change (%, negative = inhibition) at 10uM [%]
70 | O=C(Cn1c2ccccc2c2nc3n(c(=O)c21)CCS3)Nc1ccccc1C(F)(F)F | 15.1
71 | Cc1cccc(-c2n[nH]c(=S)n2Cc2ccccc2)c1 | -2.87
72 | CC(C)C(NS(=O)(=O)c1cccs1)C(=O)NCc1ccc2c(c1)OCO2 (centres unmarked) | -12
73 | Cc1ccc(CN2CCN(/N=C/c3ccc(C(=O)O)cc3)CC2)cc1 | 5.6
74 | CCC1CCCCN1CC(=O)Nc1cc(C)nn1-c1nc(C)cc(C)n1 (centres unmarked) | -58.8
75 | COc1cccc2sc(N(CCN(C)C)C(=O)c3ccc(S(=O)(=O)N4CCCC4)cc3)nc12.Cl | -31.2
76 | COc1ccc([N+](=O)[O-])cc1NC(=O)CSCc1ccccc1C | -7.85
77 | COc1ccccc1NC(=O)CN1CC(=O)Nc2ccccc21 | 20.5
78 | Cn1c(N2CCC(C(N)=O)CC2)nc2c1c(=O)n(Cc1ccc(Cl)cc1)c(=O)n2C | -58.5
79 | COc1ccc(-c2c(C#Cc3ccsc3)c3cc(-c4ccc5[nH]ccc5c4)ccc3n2C)cc1 | 24.1
80 | CCOC(=O)c1[nH]ncc1CN1CCCC(C(=O)c2ccc(OC)cc2C)C1 (centres unmarked) | -49.4
81 | COc1ccc(-n2c(O)c(/C=N/n3cnnc3)c3ccccc3c2=O)cc1 | -1.22
82 | CCOC(=O)c1ccc(NC(=O)c2cc3c(s2)CCC3)cc1 | 6.15
83 | CCc1ccc(NC(=O)CSc2nc(=O)n(CCCN3CCOCC3)c3c2CCC3)cc1 | -40
84 | COc1ccc(-c2cn(CCN)c(-c3ccncc3)n2)cc1 | 5.87
85 | Cc1ccc(NC(=O)c2cccs2)cc1S(=O)(=O)Nc1cccc(Cl)c1 | 8.25
86 | Cc1cc(S(=O)(=O)N2CCOCC2)c(C)s1 | 9.26
87 | CCOc1ccc(N2C(=O)CC(NCCc3ccncc3)C2=O)cc1 (centres unmarked) | -5.67
88 | CC(=O)c1cccc(NC(=O)CCNC(=O)c2ccccc2Cl)c1 | 11.4
89 | Cc1ccc(-c2csc3ncnc(N4CCN(c5ccccc5O)CC4)c23)cc1 | 25.8
90 | COC(=O)c1c(NC(=O)c2ccccc2F)sc2c1C(C(=O)OC)CC2 (centres unmarked) | 9.38
91 | Nc1c2c(nc3sc4c(c13)CCCC4)CCCC2 | -70.4
92 | OC(CN1CCN(Cc2ccccc2)CC1)c1ccc(Br)cc1 (centres unmarked) | -67.9

Source: article PMC4336329 (PLoS ONE, 2015)
